The record followed here is the supplement of paper PMC6555819.

Holding throughout (experiment): PBM binding z-score (relative to random genomic background probes); higher = stronger binding; sequences stand for … in GC…GCGATTGACAGCGTAGAATGAAGG
Assay [1] concerns FXR:RXRa (NR concentration 270 nM, RXRa partner concentration 90 nM). The essentials:
(§1)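 Binding z-scores take random background probes as their reference. They come from custom Agilent 4×180K protein-binding microarrays incubated 1 h with ligand-free nuclear receptor dimers, with antibodies against each partner (one per run) detecting binding. Scanned fluorescence was regression-normalized.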

For assay [2], the system named is LXRa:RXRa (NR concentration 270 nM, RXRa partner concentration 90 nM). The essentials: as §1
In assay [3] the test system is LXRa homodimer (NR concentration 270 nM). The essentials: as §1
Assay [4] has as its system LXRb:RXRa (NR concentration 270 nM, RXRa partner concentration 90 nM). The essentials: as §1
The subject of assay [5] is LXRb homodimer (NR concentration 270 nM). The essentials: as §1
The test system of assay [6] is PPARa:RXRa (NR concentration 270 nM, RXRa partner concentration 90 nM). The essentials:
as §1

Assay [7] relates to PPARg:RXRa (NR concentration 180 nM, RXRa partner concentration 90 nM). The essentials: as §1
For assay [8], the system named is PPARg:RXRa 270nM:90nM, anti-RXR (NR concentration 270 nM, RXRa partner concentration 90 nM). The essentials: as §1
Assay [9] relates to PPARg:RXRa 30nM:10nM, anti-RXR (NR concentration 30 nM, RXRa partner concentration 10 nM). The essentials: as §1
For assay [10], the system named is PPARg:RXRa 90nM:30nM, anti-RXR (NR concentration 90 nM, RXRa partner concentration 30 nM). The essentials:
as §1

Assay [11] concerns PPARg:RXRa DBDmut IVT, anti-RXR (DBD mutation: RXRa K156A/R161A, NR concentration 270 nM, RXRa partner concentration 90 nM). The essentials:
as §1

The test system of assay [12] is PPARg:RXRa IVT, anti-PPARg (NR concentration 270 nM, RXRa partner concentration 90 nM). The essentials: as §1
Assay [13] has as its system PPARg DBDmut:RXRa IVT, anti-PPARg (DBD mutation: PPARg1 K132A/R137A, NR concentration 270 nM, RXRa partner concentration 90 nM). The essentials:
as §1

Assay [14] concerns PPARg DBDmut IVT, anti-PPARg (DBD mutation: PPARg1 K132A/R137A, NR concentration 270 nM). The essentials:
as §1

For assay [15], the system named is PPARg homodimer (NR concentration 180 nM). The essentials:
as §1

Assay [16] has as its system PXR:RXRa (NR concentration 270 nM, RXRa partner concentration 90 nM). The essentials:
as §1

Assay [17] relates to PXR homodimer (NR concentration 270 nM). The essentials: as §1
Assay [18] relates to RARa:RXR (NR concentration 270 nM, RXRa partner concentration 90 nM). The essentials: as §1
Assay [19] relates to RARa homodimer (NR concentration 270 nM). The essentials:
as §1

In assay [20] the test system is RARb:RXRa (NR concentration 270 nM, RXRa partner concentration 90 nM). The essentials: as §1

As to ACTAGTTGGTCAGATGAGGTCACACACAATTCGG, the PBM binding z-score in assay [1] was 3.83; in [2] it was 3.41; in assay [3] it was 2.89; in assay [4] it was 3.36; in assay [5], 0.869; in [6] it was 3.74. The PBM binding z-score is 2.28 in [7]; 2.43 in assay [8]; 0.846 in assay [9]; 1.63 in assay [10]; 1.63 in [11]; 2.78 in assay [12]. The PBM binding z-score in [13] came to 1.26; in assay [14] it was 1.93; in [15], 3.45; in assay [16], 5.55; in assay [17], 2.21; in assay [18] it was 4.72. Further, the PBM binding z-score in assay [19] was found to be 2.3; in [20] it was 3.3.

For the sequence TGAATGAGGTTAGAGATCAGGGAACGTGGCGTCG, the PBM binding z-score in assay [1] is 0.893; in assay [2], 0.556; in assay [3], -0.223; in [4], 0.296; in assay [5], 0.27; in [6], 2.47. For the same sequence, the PBM binding z-score in assay [7] worked out at 2.82; in [8] it was 4.06; in [9] it was 2.73; in assay [10], 4.07; in assay [11] it was 0.771; in [12], 2.14. The PBM binding z-score was 0.576 in assay [13]; 0.367 in assay [14]; 0.476 in assay [15]; 0.397 in assay [16]; -0.359 in assay [17]; 1.29 in assay [18]. In addition, the PBM binding z-score is -0.00359 in [19] and 1.3 in assay [20].

With GGAACGAGGGCATTCGAGCTGATAGCATGGCGAT, the PBM binding z-score in assay [1] was 0.586; in assay [2], 0.0957; in assay [3] it was -0.939; in assay [4], -0.339; in [5], -0.953; in assay [6] it was 1.17. Also, the PBM binding z-score was 0.733 in [7]; 0.363 in assay [8]; -0.239 in assay [9]; -0.177 in assay [10]; 2.71 in assay [11]; 1.64 in assay [12]. Moreover, the PBM binding z-score in assay [13] was -0.32; in [14] it was -0.167; in assay [15], -0.0868; in [16], 0.26; in assay [17] it was -0.341; in assay [18] it was -0.000407. For the same sequence, the PBM binding z-score in assay [19] is -0.846; in assay [20], 1.45.

Turning to GCTTACGGGACAAAGGTTATAGCATGAATAGAAT, the PBM binding z-score in assay [1] was 1.23; in [2] it was 1.56; in assay [3] it was 0.265; in assay [4], 2.04; in assay [5] it was -0.135; in assay [6], 4.42. In addition, the PBM binding z-score amounted to 7.78 in assay [7]; 7.39 in [8]; 6.27 in [9]; 8.27 in [10]; 1.28 in assay [11]; 3.13 in assay [12]. In addition, the PBM binding z-score in [13] was 0.314; in assay [14] it was 1.06; in assay [15], 1.03; in assay [16], 1.57; in [17], 0.222; in [18], 2.59. Besides, the PBM binding z-score in [19] stood at 0.238; in [20], 1.81.

Turning to ATCGAAAGGTCGAAGGTGATTATACCCACCCGAA, the PBM binding z-score was 4.31 in assay [1]; 3.69 in assay [2]; 0.425 in [3]; 2.92 in assay [4]; 0.626 in assay [5]; 4.48 in assay [6]. Further, the PBM binding z-score in assay [7] is 4.21; in assay [8], 4.47; in assay [9] it was 2.33; in assay [10], 3.99; in assay [11], 0.155; in [12], 2. For the same sequence, the PBM binding z-score in assay [13] was determined as 1.25; in assay [14] it was 0.935; in assay [15], 1.86; in assay [16] it was 2.89; in [17], 0.393; in assay [18], 4.03. The PBM binding z-score in assay [19] was determined as 0.957; in assay [20], 3.5.

With AGAACGAGGGCAATGGGTTGATAGCACGGGTGGC, the PBM binding z-score in assay [1] was 0.877; in assay [2], 0.764; in assay [3], -0.127; in assay [4], 0.316; in [5], 0.02; in [6], 1.67. In addition, the PBM binding z-score in [7] is 1.78; in [8], 1.38; in assay [9] it was -0.00991; in [10], 1.08; in [11] it was 3.27; in assay [12], 3.01. The PBM binding z-score in assay [13] was 0.598; in assay [14], -0.394; in [15] it was 1.19; in [16], 1.48; in assay [17], 4.66; in assay [18] it was 0.466. Further, the PBM binding z-score in assay [19] was 0.403; in assay [20] it was 2.4.

On to ATCTCTCGGTAAAGATAGTTCAGTGAATGCAAAT, for which the PBM binding z-score stood at 0.327 in assay [1]; 1.31 in assay [2]; 0.62 in assay [3]; 0.406 in [4]; 0.893 in assay [5]; 0.353 in [6]. The PBM binding z-score is 0.0238 in assay [7]; 0.0221 in assay [8]; 0.409 in assay [9]; 0.333 in assay [10]; -0.304 in assay [11]; 0.216 in [12]. The PBM binding z-score amounted to 0.814 in [13]; 0.624 in assay [14]; 1.08 in assay [15]; 0.754 in assay [16]; 0.572 in [17]; 0.965 in assay [18]. Besides, the PBM binding z-score in assay [19] is 1.32; in assay [20], 0.868.
